PubChem BioAssay (NCATS)
Results filed as inconclusive are left out. A number with no mark means an inactive call. The source made the active and inactive calls. Calls come from the whole dose curve; as a rule, active = well fitted inhibition curve with a large enough effect; inconclusive = small, poorly fitted or top-dose-only effect; inactive = flat fitted curve, though single readings scatter.

test system: W2; assay: qHTS profiling for inhibitors of Plasmodium falciparum proliferation (AID 504749); note: nearly all actives have a fitted effect of over 60% in size;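 for activity, negative = inhibition: 0% = DMSO vehicle and full inhibition = artemisinin control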; conditions: P. falciparum in erythrocytes, SYBR Green DNA, 72 h; series mostly up to 28.7 µM; activity, negative = inhibition: at the top concentration
Excerpt: NIH National Institute of Allergy and Infectious Diseases [NIAID] NIH Chemical Genomics Center [NCGC] MLPCN Grant: None Assay Provider: Xinzhuan Su, NIAID NCGC Assay Overview: Plasmodium falciparum is a virulent malarial parasite that kills 1-2 million people worldwide each year. Transmitted by mosquitoes, the sporozoite form of the parasite enters the blood stream to infect hepatocytes, where they become merozoites that infect red blood cells (erythrocytes). Within erythrocytes, merozoites begin a […] cycle of growth and division, after which the parasite is released to infect new red blood cells. Gametocytes, which form within erythrocytes as well, circulate in the bloodstream and are ingested by the mosquito, thereby completing the life cycle. To profile malarial isolates for differential chemical responses and to identify inhibitors of malarial growth, an assay that measures P. falciparum growth and replication within erythrocytes was employed. This assay uses a DNA binding fluorescent dye (SYBR Green) to detect parasite DNA following cell lysis. Because mature erythrocytes lack DNA, only Plasmodium-derived DNA is detected.
NCGC Assay Protocol Summary: The SYBR Green viability assay was adapted from a method described previously (Plouffe et al., 2008). For screening 3 ul culture medium was dispensed into 1536 well black clear bottom plates (Aurora Biotechnologies) using a Multidrop Combi (Thermo Fisher Scientific Inc.), 23 nL compounds in DMSO were added by a pin tool (Kalypsys), and 5 ul of erythrocytes infected with P. falciparum (0.3% parasitemia, 2.5% hematocrit final concentration) were added. The plates were incubated at 37 C in a humidified incubator in 5% CO2 for 72 h, and 2 ul lysis buffer (20 mM Tris HCl, 10 mM EDTA, 0.16% saponin, 1.6% triton X, 10X SYBR Green I supplied as 10,000X […] by Invitrogen) was added to each well. The plates were mixed for 25 sec with gentle shaking and incubated overnight at room temperature in the dark. The following morning, fluorescence intensity at 485(14) nm excitation and 535(25) nm emission wavelengths was measured on an EnVision (Perkin Elmer) plate reader. Plate reads were normalized relative to the control inhibitor (0.29 uM artemisinin) and vehicle (DMSO) wells present on each plate and then corrected by an algorithm using vehicle-only control plates at the beginning and end of the compound plate stack.
Potency is the fitted concentration of half-maximal effect.

Row | Structure (SMILES) | activity, negative = inhibition | Potency
1 | COC(=O)C1C(OC(=O)c2ccccc2)CC2CCC1N2C (stereo unspecified) | -2.76% | 
2 | C#C[C@]1(O)CC[C@H]2[C@@H]3CCC4=CC(=O)CCC4(C)[C@H]3CCC21C (stereo partly specified) | -3.05% | 
3 | CCCCCC(O)C1C(=O)OC(C)C(O)\C=C/C=C\C=C/C=C\C=C(\C)C(O)C(O)C(O)CC(O)CC(O)CC(O)CC(O)CC1O (stereo unspecified) | 9.09% | 
4 | CCOC(=O)/C=C(C)/C=C/CC(C)CCCC(C)C (stereo unspecified) | 14.7% | 
5 | CN1C2CCC1C(C(=O)O)C(OC(=O)c1ccccc1)C2 (stereo unspecified) | 4.86% | 
6 | COC(C(=O)C(O)C(C)O)C1Cc2cc3cc(OC4CC(OC5CC(O)C(OC)C(C)O5)C(OC(C)=O)C(C)O4)c(C)c(O)c3c(O)c2C(=O)C1OC1CC(OC2CC(OC3CC(C)(O)C(OC(C)=O)C(C)O3)C(O)C(C)O2)C(O)C(C)O1 (stereo unspecified) |  | 0.426 µM (active)
7 | CC1(C)S[C@@H]2[C@H](N)C(=O)N2C1C(=O)O (stereo partly specified) | -1.51% [at 12.8 µM] | 
8 | O=C1CC2OCC=C3CN4CC[C@]56c7ccccc7N1C5C2[C@H]3C[C@H]46 (stereo partly specified) |  | 3.38 µM (active)
9 | C=CC[N+]1(C)CCC23c4c5ccc(O)c4O[C@H]2C(=O)CC[C@@]3(O)C1C5 (stereo partly specified) | 3.33% | 
10 | CN(C)[C@@H](Cc1ccccc1)c1ccccc1 |  | 4.78 µM (active)
11 | CCN(CC)C(=O)N[C@@H]1C=C2c3cccc4[nH]cc(c34)C[C@H]2N(C)C1 |  | 5.36 µM (active)
12 | C[C@]12C=CC(=O)C=C1CC[C@@H]1C2CC[C@]2(C)OC(=O)CCC12 (stereo partly specified) | 15.4% | 
13 | CCCCCCC(=O)O[C@H]1CC[C@H]2[C@@H]3CCC4CC(=O)C=C(C)[C@]4(C)[C@H]3CC[C@]12C (stereo partly specified) |  | 7.57 µM (active)
14 | OC[C@@H](O)[C@H]1O[C@@H]2OC(C(Cl)(Cl)Cl)O[C@H]2[C@H]1O (stereo partly specified) | -4.04% | 
15 | O=[N+]([O-])OC1CO[C@H]2C(O[N+](=O)[O-])COC12 (stereo partly specified) | 1.13% | 
16 | CCCN1CCCC2Cc3nc(N)ncc3CC21 (stereo unspecified) | 5.95% | 
17 | CCOC(=O)c1cncn1[C@@H](C)c1ccccc1 |  | 1.81 µM (active)
18 | COc1ccc2c3c1O[C@H]1[C@@H](O)C=C[C@H]4C(C2)NCCC341 (stereo partly specified) | -1.83% | 

Row | Structure (SMILES) | activity, negative = inhibition | Potency
19 | C[C@@H]1CC[C@H]2[C@@H](C)C(=O)O[C@@H]3OC4(C)CC[C@@H]1C32OO4 (stereo partly specified) |  | 0.003 µM (active)
20 | CC(=O)Oc1ccc2c3c1OC1[C@@H](OC(C)=O)C=C[C@H]4[C@H](C2)N(C)CC[C@]314 (stereo partly specified) | -14.7% | 
21 | C[C@]12CCC3C(CCC4=C(Cl)C(=O)CC[C@@]43C)C1CCC2O (stereo partly specified) | -2.23% | 
22 | CC(=O)O[C@H]1C[C@H](O[C@H]2[C@@H](O)CC(O[C@H]3[C@@H](O)C[C@H](O[C@H]4CC[C@@]5(C)[C@H](CC[C@@H]6[C@@H]5CC[C@]5(C)[C@@H](C7=CC(=O)OC7)CC[C@]65O)C4)O[C@@H]3C)O[C@@H]2C)O[C@H](C)[C@H]1O[C@@H]1O[C@H](CO)[C@@H](O)[C@H](O)[C@H]1O (stereo partly specified) | 1.99% | 
23 | CCCC(C)C1(CC)C(=O)NC(=S)NC1=O (stereo unspecified) |  | 9.53 µM (active)
24 | C[C@@H](N)[C@@H](O)c1ccc(O)c(O)c1 | -18.1% | 
25 | Nc1nc(O)c(-c2ccccc2)o1 | 2.79% | 
26 | C=C1Nc2ccccc2C(=O)N1c1ccccc1C | 2.6% | 
27 | OCC(O)[C@H]1O[C@@H]2O[C@H](C(Cl)(Cl)Cl)O[C@@H]2[C@H]1O (stereo partly specified) | 4.2% | 
28 | CN(C)C1C(=O)C(C(N)=O)C(=O)C2(O)C(=O)C3C(=O)c4c(O)cccc4C(C)(O)C3C(O)C12 (stereo unspecified) |  | 6.75 µM (active)
29 | [S]=[Sb][S][Sb]=[S] | 8.06% | 
30 | CCCCCc1cc(O)c2c(c1)OC(C)(C)C1CC=C(C)CC21 (stereo unspecified) |  | 1.51 µM (active)
31 | C#CC1(O)C=CC2C3CCC4=CC(=O)CCC4C3CCC21CC (stereo unspecified) |  | 6.01 µM (active)
32 | C#CCN1CC(=O)N(COC(=O)[C@@H]2[C@@H](C=C(C)C)C2(C)C)C1=O | 1.26% | 
33 | CCC/C=C/C=C/C(=O)OC1/C(=C/C(=O)OC)CC2CC(C(C)O)OC(=O)CC(O)CC3CC(OC(C)=O)C(C)(C)C(O)(CC4C/C(=C/C(=O)OC)CC(/C=C\C(C)(C)C1(O)O2)O4)O3 (stereo unspecified) |  | 0.953 µM (active)
34 | C[C@H](N)Cc1ccccc1 | 5.95% | 
35 | CCC(=O)OC1(c2ccccc2)CCN(C)CC1C (stereo unspecified) |  | 3.79 µM (active)
36 | CC(CO)NC(=O)C1C=C2c3cccc4[nH]cc(c34)CC2N(C)C1 (stereo unspecified) | -10.1% | 
